Only some compounds are listed: those with a hit (about 2.4% of all), similar ones and a draw of the others.
M1 ag parental – counter-screen for M1 agonists: effect in parental CHO-K1 cells | Fluo-8 calcium fluorescence; scaled to maximal ATP response, vehicle zero | activation, % at 3 µM | actives 0.48% (n = 360,000) | AID 602248, 2012; in the data active = activation above about 15%;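 note: untransfected CHO-K1 host cells lacking M1 receptor as counterscreen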
M1 PAM – human M1 muscarinic receptor positive allosteric modulators, primary screen, CHO-K1 cells, Fluo-8 calcium fluorescence, 1536-well | Muscarinic acetylcholine receptor M1 (Homo sapiens), P11229 | CHO-K1 hM1, ACh EC20; 0% = ACh EC20, 100% = maximal ACh | activation, % at 3 µM | actives 0.088% (n = 360,000); in the data active = activation above about 19%, passing the limit was not always enough
Target sequence (P11229 whole entry, looked up): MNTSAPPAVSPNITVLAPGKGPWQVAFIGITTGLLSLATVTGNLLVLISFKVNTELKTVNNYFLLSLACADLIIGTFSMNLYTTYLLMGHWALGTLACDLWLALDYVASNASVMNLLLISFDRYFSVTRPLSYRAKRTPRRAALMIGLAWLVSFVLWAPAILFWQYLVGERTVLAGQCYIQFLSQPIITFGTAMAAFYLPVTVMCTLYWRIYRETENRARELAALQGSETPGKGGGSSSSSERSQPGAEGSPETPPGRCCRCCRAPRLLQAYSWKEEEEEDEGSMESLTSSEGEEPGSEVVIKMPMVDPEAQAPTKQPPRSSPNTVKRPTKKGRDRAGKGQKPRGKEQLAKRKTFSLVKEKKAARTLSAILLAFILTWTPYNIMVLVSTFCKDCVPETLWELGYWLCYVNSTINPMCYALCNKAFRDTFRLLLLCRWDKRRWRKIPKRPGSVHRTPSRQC
CHRM1 agonist – human M1 muscarinic receptor agonists, primary screen, Fluo-8 calcium fluorescence, CHO-K1 cells, HTS; CHO-K1 hM1, agonist mode; 0% DMSO, 100% acetylcholine EC100; actives 0.33% (n = 360,000); activation, % at 3 µM; Muscarinic acetylcholine receptor M1 (Homo sapiens), P11229; AID 588814, 2011;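 active = activation above the run's mean compound activation plus 3 SD, cut at about 16% in these data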;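 note: peak over basal fluorescence ratio within a 140 s kinetic read after compound addition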
CHO-K1 Ca PAM – nonselective calcium activators in parental CHO-K1 cells, primary screen, counter-screen for M1 PAM project, cell-based, Fluo-8 calcium fluorescence, full deck, 1536-well. ATP EC20; 0% at ATP EC20, 100% at ATP max. activation, % at 3 µM. actives 0.02% (n = 360,000). AID 602247, 2012;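 active = activation above the run cutoff, the mean activation of all test compounds plus 3 SD, cut at about 40% in these data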;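 note: peak over basal fluorescence ratio in a 140 s read after ATP addition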
M1 antag – human M1 muscarinic receptor antagonists, primary screen, CHO-K1 cells, Fluo-8 calcium fluorescence, 1536-well. Muscarinic acetylcholine receptor M1 (Homo sapiens), P11229. CHO-K1 hM1, ACh EC80 antagonist. inhibition, % at 3 µM. actives 1.3% (n = 360,000). AID 588852, 2011;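 active = percent inhibition above its own plate's cutoff, namely the mean of that plate's compound wells plus 3 SD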;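 note: peak over basal fluorescence ratio during 140 s after agonist addition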
CHO-K1 Ca antag – counter-screen for M1 antagonists: effect in parental CHO-K1 cells. ATP-induced calcium, Fluo-8 fluorescence. inhibition, % at 3 µM. actives 0.6% (n = 360,000);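 active = inhibition above a per-plate cutoff, the plate's mean sample inhibition plus 3 SD, cut at about 24% in these data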
Hits are given with their value; - = inactive.

SMILES | M1 ag parental | M1 PAM | CHRM1 agonist | CHO-K1 Ca PAM | M1 antag | CHO-K1 Ca antag
COc1ccc(CN2CCC(Cc3ccccc3)CC2)c(C)c1C | - | - | - | - | 33.2 | -
COc1ccc(NS(=O)(=O)c2cccc(C(=O)N3CCN(C/C=C/c4ccccc4)CC3)c2)cc1 | - | - | - | - | - | -
CC(=O)c1ccc(OCC(=O)NCC(c2ccco2)N2CCCCC2)cc1 (stereo unspecified) | - | - | - | - | - | -
Cc1ccc(-n2ncc3c(N4CCN(c5ccccc5)CC4)ncnc32)c(C)c1 | - | - | - | - | 24 | -
S=C(NCCc1ccccn1)Nc1ccccc1Cl | - | - | - | - | - | 27
CN(C(=S)NC(=O)c1ccccc1)c1c(N)n(Cc2ccccc2)c(=O)[nH]c1=O | - | - | - | - | - | -
O=C(NNC(=S)NC(=O)c1ccccc1)c1cccc([N+](=O)[O-])c1 | - | - | 17 | - | - | -
CC1CCCCN1CCNC(=O)c1ccc2c(c1)N(Cc1ccccc1F)C(=O)c1ccccc1S2=O (stereo unspecified) | - | - | - | - | 48 | -
CCC(=O)NC(=S)Nc1ccc(S(=O)(=O)NC(C)C)cc1 | - | - | - | - | - | -
O=C1N=c2ccccc2=C1c1[nH]c(=S)[nH]c1O | - | - | - | - | - | -
CCOC(=O)c1[nH]c(C)c(CN(CCc2ccccc2)C(=O)CCC(=O)O)c1C | - | - | - | - | - | -
CCCn1ncc(CN2CCN(CCc3ccccc3)C(CCO)C2)c1C (stereo unspecified) | - | - | - | - | - | -
CCC(C)NC(=O)CSc1ccc(NC(C)=O)cc1 (stereo unspecified) | - | - | - | - | - | -
CCCOc1ccc(/C=N/NC(=O)c2ccc3c(c2)OCO3)c(OCCC)c1 | - | 32 | - | - | - | -
C[C@H]1CN([C@@H](C)CO)C(=O)CCCn2cc(nn2)CO[C@@H]1CN(C)C(=O)Nc1cccc(Oc2ccccn2)c1 | - | - | - | - | - | -
Cc1ccc(NC(=O)c2cc(-c3ccccc3)n[nH]2)cc1 | - | - | - | - | - | -
Cc1cc(C)c[n+](CC(=O)c2ccc(NC(=O)c3ccccc3)cc2)c1 | - | - | - | - | - | -
CC(C(=O)Nc1ccc(S(=O)(=O)N2CCCC2)cc1)N1CCc2ccccc2C1 (stereo unspecified) | - | - | - | - | 101 | -
Nc1nc2c(s1)CCc1ccccc1-2 | - | - | - | - | - | -
COc1cc(C(=O)NNC(=S)NC(=O)/C=C/c2ccccc2)cc(OC)c1OC | - | - | 23 | - | - | -
Cc1ccc(CC(CC(=O)O)C(=O)NCc2ccccc2)cc1 (stereo unspecified) | - | - | - | - | - | -
Cn1nc(C(=O)NCCc2ccc3c(c2)OCCO3)c2ccccc2c1=O | - | - | - | - | - | -
CCN(CC)CC(=O)NN=C(c1ccccc1)c1ccccc1 | - | - | - | - | 27.3 | -
O=C(NC1(Cc2ccccc2)CCN(Cc2ccc(-c3ccccc3)cc2)C1=O)c1ccccc1 (stereo unspecified) | - | - | - | - | 37.1 | -
CC(Oc1ccc(C#N)cc1)C(=O)Nc1ccc(-n2cnnn2)cc1 (stereo unspecified) | - | - | 17 | - | - | -
SMILES | M1 ag parental | M1 PAM | CHRM1 agonist | CHO-K1 Ca PAM | M1 antag | CHO-K1 Ca antag
CCCN1CCN(CCCNC(=O)c2cc3c(=O)oc4ccc(C)cc4c3s2)CC1 | - | - | 21 | - | - | -
Cc1cc2n(n1)C(c1ccc3c(c1)OCO3)Nc1ccccc1-2 (stereo unspecified) | - | - | - | - | - | -
CCCCCCc1cc2cc(/C(N)=N/NC(=O)c3ccncc3)c(=O)oc2cc1O | - | - | - | - | - | -
CCOC(=O)C1CCCN(C(=O)C2c3ccccc3Oc3ccccc32)C1 (stereo unspecified) | 19.9 | - | 79.2 | - | 34.6 | -
O=C1NC(c2ccccc2)CCO1 (stereo unspecified) | - | 29 | - | - | - | -
O=C(NC(=S)Nc1ccc(CN2CCCCC2)cc1)c1cccc(OCc2ccccc2)c1 | - | - | - | - | 96.2 | -
CCCCOc1ccc(C(=O)NCC(=O)N2CCN(Cc3ccc4c(c3)OCO4)CC2)cc1 | - | - | - | - | 30 | -
CCOC(=O)C1=C(CC)Nc2ccccc2N=C1NC(=O)c1cc(C)on1 | - | - | - | - | - | -
O=C(O)c1ccc(NC(=S)NC(=O)c2cccc(COc3ccccc3)c2)cc1 | - | - | - | - | - | -
Cc1ccccc1C(=O)NNC(=S)NC(=O)c1cccs1 | 37 | - | 51 | - | - | -
CC[C@@H](C)[C@@H]1CN([C@@H](CN2CCC[C@H]2CN2C(N)=NC[C@H]2CC(C)C)C(C)C)C(=N)N1CCc1ccc(Cl)c(Cl)c1 | - | - | - | - | - | -
COc1cc(/C=C/C(=O)O)cc(S(=O)(=O)N2CCN(S(=O)(=O)c3ccc(Cl)cc3)CC2)c1OC | - | - | - | - | - | -
COc1cc(CN2CCN(CCOCCO)CC2)cc(OC)c1OC | - | - | - | - | - | -
O=S(=O)(c1cccs1)N1CCN(CC(O)COc2cc(Cl)ccc2Cl)CC1 (stereo unspecified) | - | - | - | - | 23 | -
O=C(O)c1cc(N2C(=O)C3CCCCC3C2=O)ccc1NCc1cccnc1 (stereo unspecified) | - | - | - | - | - | -
CN1C(=O)/C(=C/c2ccc(OCc3ccc(F)cc3)cc2)N(C)C1=S | - | - | - | - | - | -
CCOC(=O)CC1CCCCN1C(=O)c1cc(COc2cccc3cnccc23)on1 (stereo unspecified) | 19.7 | - | - | - | 72.0 | 44.9
COC(=O)CSc1nnc(-c2ccccc2OC)n1-c1ccc(C)cc1 | - | - | - | - | - | -
Cc1ccc(/C=C/S(=O)(=O)NCC(=O)OCC(=O)NCc2ccccc2)cc1 | - | - | - | - | - | -
COc1ccc(C(C)NC(=S)NCc2ccc(F)cc2)cc1OC (stereo unspecified) | - | - | - | - | - | -
Cc1nnsc1C(=O)NC1CCCc2c1cnn2-c1ccc(F)cc1F (stereo unspecified) | - | - | - | - | 31 | -
CC1CCN(CCNC(=O)C2CCN(S(=O)(=O)c3cccc4nsnc34)CC2)CC1 | - | - | - | - | - | -
CCN(CC)CCSc1nnc2c3ccccc3n(Cc3ccccc3)c2n1 | - | - | - | - | 51 | -
CC(C)(C)c1ccc(OCCC(=O)OCC(=O)N2c3ccccc3NC(=O)C2(C)C)cc1 | - | - | - | - | 34 | -
O=C(NCc1ccco1)c1ccccc1 | - | - | - | - | - | -
